Out of some 220,000 compounds screened, about 910 (0.41%) were called active.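 How the source made its calls: active means primary inhibition above the hit cutoff, then over 50% inhibition at one or more dose response concentrations (cut at about 23% in these data, passing the limit was not always enough); inconclusive means conflicting primary data, or primary hits not chosen for dose response; inactive means low primary inhibition, or under 50% at every dose.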 This excerpt belongs to a sample that is enriched for actives. Measured potencies and affinities stand elsewhere.
What follows are molecules tested against Aminopeptidase N (Plasmodium falciparum (isolate 3D7)) (UniProt O96935) (assay: malaria alanyl aminopeptidase activity blockers – biochemical, fluorogenic H-Leu-NHMec substrate, 1536-well (AID 1445;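 further: plate controls were DMSO full reaction for no effect and no enzyme background for full effect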)). Settings: recombinant M1AAP, H-Leu-NHMec fluorogenic kinetic assay; at 30 µM, active compounds read high unless noted.
Aminopeptidase N (Plasmodium falciparum (isolate 3D7)), sequence (O96935 whole entry, looked up): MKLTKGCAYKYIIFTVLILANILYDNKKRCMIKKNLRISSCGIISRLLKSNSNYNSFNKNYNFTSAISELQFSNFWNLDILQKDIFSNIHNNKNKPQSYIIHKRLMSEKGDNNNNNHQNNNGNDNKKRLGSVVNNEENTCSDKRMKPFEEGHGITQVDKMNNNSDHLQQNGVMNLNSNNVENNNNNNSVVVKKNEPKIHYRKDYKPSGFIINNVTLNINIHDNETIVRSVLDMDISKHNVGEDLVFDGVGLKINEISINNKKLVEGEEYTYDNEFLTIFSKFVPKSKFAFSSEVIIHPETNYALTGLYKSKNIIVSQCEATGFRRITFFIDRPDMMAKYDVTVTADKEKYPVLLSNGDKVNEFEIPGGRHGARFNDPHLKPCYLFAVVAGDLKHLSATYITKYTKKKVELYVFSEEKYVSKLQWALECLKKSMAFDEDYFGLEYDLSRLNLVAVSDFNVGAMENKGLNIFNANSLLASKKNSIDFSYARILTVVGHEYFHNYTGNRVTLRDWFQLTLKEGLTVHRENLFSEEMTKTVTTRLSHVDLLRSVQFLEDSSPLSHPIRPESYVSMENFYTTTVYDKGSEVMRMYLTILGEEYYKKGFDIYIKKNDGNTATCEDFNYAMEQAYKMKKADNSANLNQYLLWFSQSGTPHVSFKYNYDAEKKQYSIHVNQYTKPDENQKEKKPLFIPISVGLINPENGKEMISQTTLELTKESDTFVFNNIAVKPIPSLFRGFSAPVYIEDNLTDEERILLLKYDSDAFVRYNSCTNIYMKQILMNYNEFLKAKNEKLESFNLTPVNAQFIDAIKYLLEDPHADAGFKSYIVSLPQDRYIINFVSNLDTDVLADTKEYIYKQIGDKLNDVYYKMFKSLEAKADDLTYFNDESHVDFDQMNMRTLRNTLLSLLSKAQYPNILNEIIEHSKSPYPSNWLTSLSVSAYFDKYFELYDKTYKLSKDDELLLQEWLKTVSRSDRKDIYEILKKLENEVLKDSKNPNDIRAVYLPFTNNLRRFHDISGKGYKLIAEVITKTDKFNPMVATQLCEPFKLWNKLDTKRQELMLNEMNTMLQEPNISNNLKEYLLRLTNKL

| Structure (SMILES) | inhibition |
| --- | --- |
| CCOC(=O)C1=C(O)C(=O)N(c2ccc(S(N)(=O)=O)cc2)C1c1ccc(Br)cc1 (configuration not stated) | 0.8% (inactive) |
| COCCCNC(=O)c1cc2c(=O)n3cccc(C)c3nc2n(C(C)C)c1=N | 21.8% (inactive) |
| Cc1ccccc1NS(=O)(=O)c1cc(C(=O)N2CCCC2)ccc1C | 4.97% (inactive) |
| CCN(CC)c1ccc(/C=C2/C(=O)ON=C2C)cc1 | 15.8% (inactive) |
| Cc1cccc2cc(CN(C(=O)c3cnccn3)C3CCCCC3)c(Cl)nc12 | 5.74% (inactive) |
| Cc1ccc(NC(=O)C2CCN(C(=O)c3ccccc3C)CC2)cc1 | 4.97% (inactive) |
| O=C(CSc1ccc(-c2ccc(F)cc2)nn1)NCCc1ccccc1 | -0.33% (inactive) |
| Cc1cccc(OCC(=O)NCC(=O)N/N=C/c2cccnc2)c1 | 8.13% (inactive) |
| CC(=O)Nc1cccc(C(=O)Nc2ccccc2C(=O)O)c1 | -0.69% (inactive) |
| Cc1coc2cc3oc(=O)c(Cc4ccccc4)c(C)c3cc12 | 16.1% (inactive) |
| Cc1cc(C(=O)N/N=C/c2cc(Cl)cc([N+](=O)[O-])c2O)c2ccccc2n1 | 30.4% (inactive) |
| Cc1ccc(C(=O)Nc2ccccc2C(=O)N2CCCCCC2)cc1 | 4.87% (inactive) |
| O=C(CCCN1C(=O)/C(=C/c2ccccc2Cl)SC1=S)NNC(=O)c1cccnc1 | 2.83% (inactive) |
| COCCNC(=S)Nc1ccc(N2CCCCC2)cc1 | 2.09% (inactive) |
| CCc1nnc(SCC(=O)N2CCCc3ccccc32)nc1CC | 0.48% (inactive) |
| CNNC(=O)C(=O)NNS(=O)(=O)c1ccccc1 | 4.63% (inactive) |
| Cn1c(SCC(=O)N2CCOCC2)nnc1-c1cccc(NC(=O)c2ccccc2F)c1 | 25.4% (active) |
| C=CCN(CC=C)S(=O)(=O)c1ccc(NC(=S)NC(=O)/C=C/c2ccccc2)cc1 | 9.4% (inactive) |
| NS(=O)(=O)c1cccc(NC(=O)CCSc2ccc(Cl)cc2)c1 | 6.9% (inactive) |
| O=c1oc2c(CN3CCCCC3)c(O)ccc2c2c1CCCCC2 | 42.2% (active) |
| COc1ccccc1N1CCN(S(=O)(=O)CC23CCC(CC2=O)C3(C)C)CC1 (configuration not stated) | -1.74% (inactive) |

| Structure (SMILES) | inhibition |
| --- | --- |
| CNc1oc(-c2ccc(C)cc2)nc1P(=O)(c1ccccc1)c1ccccc1 | -2.06% (inactive) |
| CC12CCCCC1c1ccccc1C(=NCC(=O)O)N2 (configuration not stated) | 2.45% (inactive) |
| Oc1ccc2ccccc2c1CNc1cnc2ccccc2c1 | 24.4% (active) |
| c1ccc(CCCCNCC2COc3ccccc3O2)cc1 (configuration not stated) | 0.11% (inactive) |
| CCCCc1ccc(NC(=O)C(C)CC)cc1 (configuration not stated) | 1.58% (inactive) |
| O=C(O)c1ccccc1Nc1ccc(OC(F)F)cc1 | 2.47% (inactive) |
| O=C1NN(c2ccccc2)C(=O)/C1=C/c1ccc(-c2ccc(Cl)c(C(=O)O)c2)o1 | 32.2% (inactive) |
| CCCc1nnc(NC(=O)NCCN2C(=O)C3C4C=CC(C4)C3C2=O)s1 (configuration not stated) | 0.7% (inactive) |
| O=C(Cc1csc(-c2ccccc2)n1)NCc1ccccc1F | 2.51% (inactive) |
| COc1ccc(-c2nn(-c3ccccc3)cc2/C=C/C(=O)N2CCN(c3ccccn3)CC2)cc1 | 1.49% (inactive) |
| CC(=O)NC(Cc1c[nH]c2ccccc12)C(=O)N/N=C/c1ccccc1 (configuration not stated) | 2.78% (inactive) |
| Cc1ccc(OCC(=O)N2CCN(c3nnc(-c4ccc(C)cc4)c4ccccc34)CC2)cc1 | 14.1% (inactive) |
| CN(C)c1ccc(CNn2cnnc2SCc2ccccc2F)cc1 | 3.42% (inactive) |
| O=C(CN1C(=O)S/C(=C\c2ccccc2)C1=O)NNC(=O)c1ccccc1O | 6.38% (inactive) |
| CN1C(=O)/C(=N/OC(=O)c2ccccc2)c2ccccc21 | -0.99% (inactive) |
| COc1cc(/C=C(/C#N)c2nc(-c3cc4ccccc4oc3=O)cs2)cc([N+](=O)[O-])c1O | 11% (inactive) |
| COCCN(C(=O)CN1CCN(S(=O)(=O)c2ccc(F)cc2)CC1)c1c(N)n(Cc2ccccc2)c(=O)[nH]c1=O | 7.35% (inactive) |
| CCOC(=O)N1CCN(c2cc(=O)n(-c3ccccc3Cl)c(=O)[nH]2)CC1 | -0.91% (inactive) |
| CCOC(=O)CN(C(=O)CNC(=O)c1ccco1)C(C(=O)NC1CCCCC1)c1cccs1 (configuration not stated) | 2.4% (inactive) |
| CC12COC3(C(=O)NCCc4ccccc4)CC1CCC32C (configuration not stated) | 3.11% (inactive) |
| COC(=O)[C@H](C)NC(=O)NC(C)CCc1ccccc1 (some centres not stated) | 13.4% (inactive) |

| Structure (SMILES) | inhibition |
| --- | --- |
| Cc1c(CCC(=O)O)c(=O)oc2cc3occ(C(C)(C)C)c3cc12 | 12.5% (inactive) |
| COc1ccc(-c2nc(CSCC(=O)N3CCN(C)CC3)c(C)o2)cc1OC | 1.38% (inactive) |
| COC(=O)c1sccc1NC(=O)CSCCc1ccccn1 | 4.36% (inactive) |
| COc1cccc2[nH]c3c(=O)n(CCCN4CCOCC4)cnc3c12 | 4.76% (inactive) |
| COC(=O)CSc1ncnc2scc(-c3ccccc3)c12 | 8.48% (inactive) |
| O=C(CCc1ccc(O)cc1)NNC(=S)NCCc1ccccc1 | -1.96% (inactive) |
| NC(=O)c1c(NC(=O)COC(=O)c2ccc(S(=O)(=O)Nc3ccccc3)cc2)sc2c1CCCC2 | 6.65% (inactive) |
| Cc1cccc(NC(=O)CN2CCSc3ccccc32)c1 | 6.82% (inactive) |
| O=[N+]([O-])c1cccc(S(=O)(=O)Nc2nc3ccccc3nc2Nc2cccc(S(=O)(=O)N3CCCCC3)c2)c1 | 9.64% (inactive) |
| COCc1cc(C)n(CC(=O)Nc2ccc(Cl)cc2Cl)c(=O)c1C#N | 10.9% (inactive) |
| Cc1ccc(S(=O)(=O)c2nc(NN(C)C)sc2Cl)cc1 | 2.25% (inactive) |
| O=c1[nH]c(CN2CCN(c3ccccc3Cl)CC2)nc2ccsc12 | 6.37% (inactive) |
| O=C1NCCCC1C(=O)N/N=C/c1cccc(Cl)c1 (configuration not stated) | -7.25% (inactive) |
| N#C/C(=C\c1ccc(O)cc1)c1nc2ccccc2o1 | 7.39% (inactive) |
| CCn1c(CSc2nc3ccccc3s2)nnc1SCC(=O)c1ccc(O)cc1O | 6.78% (inactive) |
| O=C(Nc1ccc(Cl)c(Cl)c1)C1CC(=O)N(c2ccc(Br)cc2)C1 (configuration not stated) | -1.64% (inactive) |
| O=c1[nH]c(SCc2ccccc2Cl)nc2c1CCCC2 | -3.65% (inactive) |
| COCCNC(=O)COc1ccccc1Cl | 17.4% (inactive) |
| O=C(Nc1scc(-c2ccccc2)c1C(=O)O)c1ccco1 | 13.6% (inactive) |
| O=C(CNC(=O)c1ccncc1)N/N=C/c1ccc(O)cc1O | 3.55% (inactive) |

— PubChem BioAssay AID1445 (SRMLSC, 2008)
